Screening data (PubChem BioAssay)
KDM5B inh: KDM5B demethylase inhibition | hit rate 2.6% among 220,000 | Q9UGL1 | KDM5B demethylase, FDH-coupled NADH fluorescence (FDH is formaldehyde dehydrogenase) | AID 1347165 | Potency, µM (doses to about 57.7 µM), most hits filed as inhibitors; active = well fitted inhibition curve with a large enough effect; also: 0% is about no effect; nearly all actives have a fitted effect of over 70% in size
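Measured: NADH fluorescence change, 30 min, RT. System: KDM5BΔAP 200 nM final, H3K4me3 peptide, α-KG, Fe(II), ascorbate, NAD⁺ plus FDH, pH 7.5 HEPES. Compounds: titrated, 10 min pre-incubation with enzyme.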
Active calls of the source: *; i = inactive. Only a selection was taken, and hits are over-represented in it overall. Potency is read from the fitted curve at half-maximal effect.

SMILES | KDM5B inh
Cc1nc(-c2ccc(N(C)C)cc2)cc([C@H]2CN3CC[C@H]2C[C@@H]3COC(=O)Nc2ccc(C(C)C)cc2)n1 | i
COc1ccc(NC(=O)NC[C@H]2C[C@@H]3CCN2C[C@@H]3c2cc(-c3ccc(OC)c(OC)c3)nn2C)cc1 | i
O=c1ccc(-c2cccs2)c2n1C[C@H]1C[C@@H]2CN(S(=O)(=O)c2cccs2)C1 | 31.6µM*
Cc1nn(-c2ncnc3nc[nH]c23)c2c1C(c1ccc(F)c(F)c1)SCC(=O)N2 (stereo not drawn) | i
COc1cc2c(cc1OCc1ccncc1)NC(=O)C21CCN(CC2CC2)CC1 | i
Cc1nc(-c2ccc(F)cc2)cc([C@H]2CN3CC[C@H]2C[C@@H]3CNS(=O)(=O)Cc2ccccc2)n1 | i
O=C(c1cccs1)C1CCCN(Cc2cc3n(n2)CCNC3)C1 (stereo not drawn) | i
COc1ccc(CNCCc2cccc(Cl)c2)cc1 | i
CSc1ccc(-c2ccc(=O)n3c2[C@@H]2C[C@@H](CN(S(C)(=O)=O)C2)C3)cc1 | 35.5µM*
O=C(Cc1ccccc1)N1CCC(C(=O)O)(c2ccccc2)CC1 | i
O=C(O)CCCC(=O)N1C[C@@H]2C[C@H](C1)c1ccc(-c3ccc(Cl)cc3)c(=O)n1C2 | 39.8µM*
O=C1CO[C@H]2CN(Cc3ncc[nH]3)C[C@H]2N1Cc1ccncc1 | 35.5µM*
COc1cc2c(cc1OCC1CC1)NC(=O)C21CCN(c2ncc(F)cn2)CC1 | i
Cc1noc(-c2ccc(N3CC4CC(C3)c3cccc(=O)n3C4)nc2)n1 (stereo not drawn) | 22.4µM*
Cc1nc(-c2ccc(N(C)C)cc2)cc([C@H]2CN3CC[C@H]2C[C@@H]3COC(=O)NC(C)C)n1 | 28.2µM*
COc1cc2c(cc1OCc1ccncc1)NC(=O)C21CCN(Cc2ccccc2O)CC1 | i
COCC(=O)N1CCC2(CC1)C(=O)Nc1cc(Oc3cccc(N(C)C)c3)c(OC)cc12 | i
COc1ccc(NC(=O)N2[C@H]3CC[C@@H]2c2cnc(C)nc2C3)c(C)c1 | i
CC[C@H]1CN2CC[C@H]1C[C@@H]2CNC(=O)c1cccc(F)c1 | i
O=C1CO[C@H]2CN(C3CCOCC3)C[C@H]2N1Cc1ccccn1 | i
COc1cc2c(cc1OCc1ccccc1)NC(=O)C21CCN(CC2CC2)CC1 | i
O=C(Cc1cccc(Cl)c1)N1[C@H]2CC[C@@H]1c1cnc(-c3ccccc3)nc1C2 | i
COc1ccc2c(c1)C1(CCN(C(=O)COc3ccc(Cl)cc3)C1)C(=O)N2C (stereo not drawn) | i
COc1ccccc1CNCCc1c[nH]c2ccccc12 | i
COCCn1c(C)cc(C(=O)NC2CCc3nnc(C)n3CC2)c1C (stereo not drawn) | i
SMILES | KDM5B inh
COc1cc2c(cc1OCc1ccccc1)NC(=O)C21CCN(c2nc(C)cnc2C)CC1 | 28.2µM*
O=C(CN1CC=C(c2ccccc2)CC1)N(C1CCCC1)C1CCS(=O)(=O)C1 (stereo not drawn) | i
CN1C(=O)CO[C@H]2CN(Cc3ncc[nH]3)C[C@H]21 | 35.5µM*
C=C[C@H]1CN2CC[C@H]1C[C@@H]2CNC(=O)Nc1cccc(C(F)(F)F)c1 | i
FC(F)(F)CN1C2CCC1CN(c1ccc(C(F)(F)F)cn1)C2 | i
COc1ccc(-c2ccc3n(c2=O)C[C@H]2C[C@@H]3CN(S(C)(=O)=O)C2)cc1 | 39.8µM*
COc1cccc(CN2CC[C@@H]3CN(S(C)(=O)=O)[C@@H]3C2)n1 | i
CCCNC1CCc2ccccc2C1 (stereo not drawn) | i
COc1ccc(C(C#N)C(C)=O)cc1 (stereo not drawn) | i
CC[C@H]1CN2CC[C@H]1C[C@@H]2CNC(=S)Nc1ccc(N(C)C)cc1 | i
Cc1ccccc1-c1ccc2n(c1=O)C[C@H]1C[C@@H]2CN(S(=O)(=O)c2ccccc2C#N)C1 | i
O=C(Nc1ccc(=O)n2c1[C@@H]1C[C@@H](CN(C(=O)NC3CCCCC3)C1)C2)c1ccco1 | i
O=C(N1[C@H]2CC[C@@H]1c1cnc(-c3ccc(F)cc3)nc1C2)C1(c2ccccc2)CC1 | i
O=C(c1cnccn1)N1C[C@@H]2C[C@H](C1)c1ccc(-c3cccc(C(F)(F)F)c3)c(=O)n1C2 | 17.8µM*
COc1cncc(N2CC3CCC(C2)N3CC(F)(F)F)c1 | i
COc1cc2c(cc1OCc1ccccc1)N(C(=O)c1ccccc1OC)CC21CCN(C)CC1 | i
